Screening results as filed in PubChem.
EWS-Fli block = EWS/Fli-driven NR0B1 reporter inhibitors, primary screen, A673 cells, NR0B1 luciferase, luminescence, MLPCN library; viability-normalised; inhibition, % at 12.6 µM; 350,000 tested, 0.67% active;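 active means mean inhibition of at least 50% after viability correction, with every replicate also passing that limit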;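 further: firefly luciferase signal divided by Alamar Blue viability fluorescence both relative to DMSO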
PAX8 reporter = inhibitors of PAX8-driven TPO luciferase reporter, primary screen, RMG-I cells, single concentration; SteadyGlo, 24 h; inhibition, % at 12.6 µM; 360,000 tested, 1.2% active;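 active means mean replicate inhibition at least 60% with every replicate also reaching 60%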;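 further: luciferase light reporting Pax8 driven TPO promoter activity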
Statin myotox sup = suppressors of statin myotoxicity in C2C12 myotubes, primary screen, cell-based, single point, plate reader. C2C12 myotubes + simvastatin, ATP luminescence, 48 h; scaled: DMSO 0, geranylgeraniol control 100. 330,000 tested, 0.78% active. rescue of ATP level, % at 7.49 µM;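 active means mean ATP rescue above about 67%, or every replicate alone reaching that limit, limit read from the data, passing the limit was not always enough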;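 further: myotubes were challenged with 10 µM simvastatin during compound exposure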
GSIS activator = GLuc luminescence reporter in INS-1E cells, primary screen for activators of glucose-dependent secretion of insulin | INS-1E GLuc reporter insulin secretion, 2-3 h | activation, % at 16.6 µM | 370,000 tested, 0.61% active | AID 743287, 2014;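 active means lowest replicate activation of at least 40%, so every replicate reaches that level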
HIV Env fusion = inhibitors of HIV-1 Env-driven cell-cell fusion, primary screen, HeLa-JRFL effector, CEM21 target cells, luciferase | inhibition, % at 12.3 µM | 360,000 tested, 1.1% active | AID 651610, 2012;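 active means mean replicate inhibition score of at least 50 and every replicate individually at or above 50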
miR-122 sensor = miR-122 Renilla sensor signal increase in Huh7, primary screen, miR-122 inhibitor project, cell-based, single point, plate reader; Huh7 miR-122 Renilla luciferase sensor, 48 h; neutral wells = 0, positive control = 100; activation (reporter increase), % at 12.5 µM; 340,000 tested, 0.3% active; AID 602342, 2012;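 active means mean replicate activation score at least 90 and every replicate individually at or above 90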;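 further: higher luciferase means less miR-122 activity so hits act as miR-122 inhibitors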
Of the large screens only hits and unclear results are named; the others gave an inactive call; [ ] = dose if it differs, or a comment. Compounds with a hit are over-represented: about 3.1% of the library has one in this group of screens.

COc1ccc(C(CC(=O)c2ccccc2)CC(=O)c2ccccc2)cc1	none (no result: Statin myotox sup, miR-122 sensor)
O=C1/C(=C\c2ccsc2)N2CCC1CC2	none
COc1ccc(NC(=O)N(C)C[C@H]2Oc3cc(C#CCC(C)C)ccc3S(=O)(=O)N([C@H](C)CO)C[C@H]2C)cc1	PAX8 reporter 72 (no result: HIV Env fusion)
C[C@H](O)C#Cc1cnc2c(c1)C(=O)N([C@@H](C)CO)C[C@@H](C)[C@H](CN(C)C(=O)c1ccccc1F)O2	none (no result: PAX8 reporter)
O=C(CN1CCN(c2nc(-c3ccc(Cl)cc3)cs2)CC1)NCc1ccco1	HIV Env fusion 60 (no result: EWS-Fli block, PAX8 reporter)
O=C(Cn1c(COc2ccccc2)nc2ccccc21)Nc1cc(Cl)cc(Cl)c1	GSIS activator 67.7
O=C(COC(=O)C1CCN(S(=O)(=O)c2cccc3cccnc23)CC1)c1ccc(F)cc1	Statin myotox sup 96 (no result: EWS-Fli block, PAX8 reporter, GSIS activator, HIV Env fusion)
CC(=O)OC12CC3CC(C1)C(=NO)C(C3)C2	Statin myotox sup 94 (no result: EWS-Fli block, PAX8 reporter, HIV Env fusion)
CC[C@@]12C(=O)N(c3cccc(Br)c3)C(=O)N1[C@H](c1ccc(Cl)cc1)[C@@H]1C(=O)N(C3CCCCC3)C(=O)[C@@H]12	HIV Env fusion 94 (no result: miR-122 sensor)
O=C(C[C@@H]1C[C@H]2c3cc(NC(=O)C4CCC4)ccc3O[C@H]2[C@@H](CO)O1)NCCc1ccccc1	none
COc1ccc(Nc2nc(NCc3cccs3)nc3ccsc23)cc1OC	GSIS activator 48
COc1ccc(S(=O)(=O)Nc2cccc3c2O[C@H](CN(C)Cc2ccncc2)[C@H](C)CN([C@H](C)CO)C3=O)cc1	none (no result: HIV Env fusion)
Cc1ccc(S(=O)(=O)N2C[C@@H]3CCCC[C@@H]3[C@@H](C)[C@H]2c2cn(Cc3ccccc3)c3ncccc23)cc1	PAX8 reporter inconclusive, HIV Env fusion 70
CN(C)C=NC(=O)c1ccc(N2CCN(c3ncc(C(F)(F)F)cc3Cl)CC2)cc1	GSIS activator 72 (no result: EWS-Fli block, PAX8 reporter, Statin myotox sup, HIV Env fusion)
Cc1ccc(-c2nc(-c3ccccn3)no2)cc1Cl	PAX8 reporter 80.8 (no result: EWS-Fli block, Statin myotox sup, GSIS activator)
COc1ccc2c3c([nH]c2c1)[C@H](CO)N(C(=O)C1CCC1)CC31CCN(C(=O)NC(C)C)CC1	none (no result: Statin myotox sup, HIV Env fusion, miR-122 sensor)
CC1=NS(=O)(=O)NC(C)(C)C1	GSIS activator 53 (no result: Statin myotox sup, miR-122 sensor)
Cc1ccc(NC(=O)c2cc(S(=O)(=O)NCC3CCCO3)ccc2F)cc1 (stereo not drawn)	none (no result: GSIS activator)
C[C@H](CO)N1C[C@H](C)[C@@H](CN(C)C(=O)Nc2ccc(C(F)(F)F)cc2)OCCCC[C@H](C)Oc2ccc(NS(=O)(=O)c3ccc(Cl)cc3)cc2C1=O	PAX8 reporter 69 (no result: Statin myotox sup)
Cc1cc(=O)oc2c(CN3CCCCC3)c(O)c(Cl)cc12	Statin myotox sup 97 (no result: EWS-Fli block, PAX8 reporter, GSIS activator, HIV Env fusion)
Fc1ccc(CN(Cc2ccccc2)C(c2cccs2)c2nnnn2C2CCCCC2)cc1 (stereo not drawn)	none (no result: EWS-Fli block, PAX8 reporter, Statin myotox sup, GSIS activator, HIV Env fusion)
COCOCCn1cc(CN2CCS(=O)(=O)N(Cc3ccc(-c4ccc(Cl)cc4)cc3)C(C)C2=O)nn1 (stereo not drawn)	HIV Env fusion 57.4
COc1cccc(C(Nc2ccccc2)c2ccc3ccc(C)nc3c2O)c1 (stereo not drawn)	PAX8 reporter 66 (no result: Statin myotox sup, GSIS activator, miR-122 sensor)
O=C(C[C@@H]1CC[C@@H](NS(=O)(=O)c2ccccc2F)[C@@H](CO)O1)NCCCN1CCOCC1	none
Cc1cc(Cl)c(S(=O)(=O)N2CCSCC2)cc1OCC(=O)NC1CCCCC1	HIV Env fusion 93 (no result: EWS-Fli block, PAX8 reporter, GSIS activator)
COc1ccccc1C#Cc1ccc([C@H]2[C@H](C#N)N(C(=O)C3CCCC3)[C@H]2CO)cc1	PAX8 reporter 107, HIV Env fusion 74[16.7 µM] (no result: Statin myotox sup, miR-122 sensor)
C/C(=N/NS(=O)(=O)c1ccc(CC(C)C)cc1)c1ccncc1	HIV Env fusion 65
COc1cc(NC(=O)CN(C)S(=O)(=O)c2ccc3c(c2)CC(C)N3C(C)=O)cc(OC)c1OC (stereo not drawn)	Statin myotox sup 109 (no result: EWS-Fli block)
C[C@H](CO)N1C[C@H](C)[C@@H](CN(C)S(C)(=O)=O)Oc2cc(C#Cc3ccccc3)ccc2S1(=O)=O	miR-122 sensor 130[16.7 µM]
COc1ccc(NC(=O)N[C@H]2CC[C@H](CC(=O)NC3CCCCC3)O[C@H]2CO)cc1	none (no result: miR-122 sensor)
CNC[C@H]1Oc2c(NC(=O)NC3CCCCC3)cccc2C(=O)N([C@@H](C)CO)C[C@@H]1C	none
COc1ccc([Si](C)(C)[C@H]2[C@H](CCO)O[C@@]3(C(=O)N(Cc4ccccc4)c4ccc(N5CCCCC5=O)cc43)[C@@H]2C)cc1	none (no result: Statin myotox sup, GSIS activator, miR-122 sensor)
C[C@@H]1CCCCO[C@@H](CN(C)C(=O)Nc2ccc(C(F)(F)F)cc2)[C@H](C)CN([C@H](C)CO)C(=O)c2cc(NS(=O)(=O)c3ccc(Cl)cc3)ccc2O1	PAX8 reporter 88 (no result: Statin myotox sup)
Cc1ccc(O)c(CNc2ccccn2)c1	Statin myotox sup 112 (no result: EWS-Fli block, PAX8 reporter, GSIS activator, HIV Env fusion)
COc1cc(S(=O)(=O)N2CCCCCC2)ccc1Cl	Statin myotox sup 100 (no result: EWS-Fli block, GSIS activator)
O=C(Nc1nccs1)[C@H]1[C@H](CO)[C@H]2Cn3c(ccc(-c4ccccc4)c3=O)[C@H]2N1CC1CCCC1	Statin myotox sup inconclusive (no result: HIV Env fusion)
Cc1ccc(S(=O)(=O)N(C)C[C@H]2OCCCC[C@H](C)Oc3ccc(NS(=O)(=O)c4ccc(Cl)cc4)cc3C(=O)N([C@H](C)CO)C[C@@H]2C)cc1	PAX8 reporter 81
O=C(N(c1ccccn1)c1ccccn1)C12CC3CC(CC(Cl)(C3)C1)C2	HIV Env fusion 73
COc1ccc(-c2nc3cc(NC(=O)Cc4ccc(OC)c(OC)c4)ccc3o2)cc1	HIV Env fusion 63.4 (no result: EWS-Fli block, GSIS activator)
O=C1[C@H]2[C@@H](c3ccc(Cl)cc3)N3C(=O)N(c4cccc(Cl)c4)C(=O)[C@@]3(Cc3ccc(Cl)cc3)[C@H]2C(=O)N1C1CCCCC1	none (no result: miR-122 sensor)
Cc1csc2nc(CNC(=O)c3cccc(C(F)(F)F)c3)cn12	Statin myotox sup 109 (no result: EWS-Fli block, PAX8 reporter, GSIS activator, HIV Env fusion)
CC(C)CC#Cc1ccc2c(c1)O[C@H](CN(C)C(=O)Cc1ccncc1)[C@@H](C)CN([C@H](C)CO)S2(=O)=O	none (no result: PAX8 reporter)
CCS(=O)(=O)c1ccc(C=NNc2nc3ccccc3o2)cc1	none (no result: Statin myotox sup, miR-122 sensor)
C/C(=N\NC1=NCCN1)c1ccc(N)c([N+](=O)[O-])c1	none (no result: miR-122 sensor)
COc1ccc(OC)c(C2=Nn3c(nnc3-c3cc(OC)c(OC)c(OC)c3)SC2)c1	none (no result: EWS-Fli block, PAX8 reporter)
c1nc(N2CCOCC2)c2c3c(sc2n1)CCCC3	GSIS activator 41, HIV Env fusion inconclusive (no result: EWS-Fli block, PAX8 reporter)
S=C(NCc1ccco1)N1CCN(c2nc(-c3ccc(Cl)cc3)cs2)CC1	none
O=C(c1ccc(Cl)c(S(=O)(=O)N2CCCCCC2)c1)N1CCN(c2ccccn2)CC1	HIV Env fusion 63 (no result: EWS-Fli block, PAX8 reporter, Statin myotox sup)
CCCNC(=O)N1CC2(C1)CN(C(C)=O)[C@H](CO)c1[nH]c3cc(OC)ccc3c12	none (no result: PAX8 reporter, Statin myotox sup, HIV Env fusion, miR-122 sensor)
O=C(NCc1ccco1)C1CCCN(S(=O)(=O)c2ccc(Br)cc2)C1 (stereo not drawn)	PAX8 reporter 131 (no result: miR-122 sensor)
CN(C)C(=O)c1cccc(-c2ccc([C@H]3[C@@H](CO)N4CCCCN(CCC(F)(F)F)C[C@H]34)cc2)c1	none (no result: Statin myotox sup, HIV Env fusion)
COc1ccc(S(=O)(=O)N[C@H]2CC[C@H](CCNC(=O)Cc3ccccn3)O[C@H]2CO)cc1	none
